A structure can be active in one record and inactive in another. Calls of active or inactive are those of the source. Rule for the calls: active = hit-call score of the fitted dose curve at least 0.9, where 1 is the maximum; inactive = score below 0.9.
The molecules below were run on Thrombomodulin, THBD (gene 7056) (assay: BSK_LPS_Thrombomodulin: BioMAP Diversity Plus: LPS Assay for Thrombomodulin Biomarker Activity (AID 2284296)). Settings: primary human HUVEC with PBMC.
Protocol: BSK_LPS is a cell-based, multiplexed-readout assay that uses umbilical vein endothelium and peripheral blood mononuclear cells, a human vascular primary cell co-culture, with measurements taken at 24 hours after chemical dosing in a 96-well plate.BSK_LPS_Thrombomodulin is an assay component measured in the BSK_LPS assay. It measures Thrombomodulin antibody related to regulation of gene expression using ELISA technology.Data from the assay component BSK_LPS_Thrombodulin was analyzed at the endpoint, BSK_LPS_Thrombomodulin, in the positive analysis fitting direction relative to DMSO as the negative control and baseline of activity. Using a type of binding reporter, gain or loss-of-signal activity can be used to understand protein changes. To generalize the intended target to other relatable targets, this assay endpoint is annotated to the 'gpcr' intended target family, where the subfamily is 'rhodopsin-like receptor'.
The levels of cell surface (or secreted, indicated by the prefix "s") biomarker endpoints were measured by ELISA. Overt cytotoxicity to cells in confluent adherent cultures (all systems other than the BT system) was assessed by measuring total protein levels using sulforhodamine B (SRB) staining in parallel cultures at the time of biomarker measurements, indicated as SRB endpoints. For proliferation assays for adherent cell types, individual cell types are cultured at sub-confluence and relative cell numbers quantified by SRB staining at time points optimized for each system (48 h: 3C and CASM3C systems; 72 h: BT and HDF3CGF systems; 96 h: SAg system). SRB was performed by staining cells with 0.1% SRB after fixation with 10% TCA and reading wells at 560 nm.Viability and proliferation of PBMC (T cells) was quantified by Alamar Blue reduction for the SAg and BT systems. For PBMC viability (referred to as PBMC Cytotoxicity within the assay endpoint names), cells were plated (75,000/well in a 96-well plate) and then chemical samples added for 1 h before addition of activators, SEB and TSST-1 (20 ng/mL final concentration each). Cells were incubated for 90 h. Then, Alamar Blue (20 uL/well) (Invitrogen, Cat DAL1100) was added for 6 h, and the plates were read with a fluorescence microplate reader at 546/580 nm (excitation/emission). For PBMC proliferation, cells were plated and activated as above but incubated for only 16 h prior to addition of Alamar Blue. Plates were read after 6 h.
For `O=S(=O)(O)CCC(F)(F)C(F)(F)C(F)(F)C(F)(F)C(F)(F)C(F)(F)F`, the outcome was “inactive” and the AC50 was 0.227 µM (active).
For `OC(O)(C(F)C(O)(O)C(F)(F)F)C(F)(F)F`, the outcome was “inactive”.
For `OCCC(F)(F)C(F)(F)C(F)(F)C(F)(F)F`, the outcome was “inactive”.
In the case of `NCC(F)(F)C(F)(F)C(F)(F)C(F)(F)F`, the outcome is reported as “inactive”.
With `C[Si](C)(C)C(F)(F)C(F)(F)C(F)(F)F` the outcome was “inactive”.
In the case of `FC(F)C(F)(F)COCC1CO1` (stereo unspecified), the outcome is reported as “inactive”.
For `O=C(Cl)C(F)(F)C(F)(F)C(F)(F)C(=O)Cl`, the outcome was “inactive”.
With `FC(F)(F)C(F)(F)C(F)(F)C(F)(F)C(F)(F)C(F)(F)I` the outcome was “inactive”.
In the case of `FC(F)=C(F)C(F)(F)C(F)(F)C(F)(F)C(F)(F)C(F)(F)C(F)(F)F`, the outcome is reported as “inactive”.
`FC(F)(F)COC(OCC(F)(F)F)OCC(F)(F)F` was tested, and the outcome was “inactive”.

From PubChem BioAssay (EPA / NIEHS)
